Bioassay records from PubChem.
The list is not random: actives were taken first. Their share in the collection is about 7.3%.
Rab9 promoter act – Rab9 promoter activation; Huh7 Rab9 promoter-luciferase reporter, luminescence, 24 h; Potency, µM (top dose mostly 9.22 µM), inactives show at the top dose activation, negative = inhibition, usual class: activators; actives 2.8% (n = 320,000); AID 485297; also: % of control where 0% means no effect; nearly all actives have a fitted effect of over 60% in size
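Measured in stably transfected Huh7 cells bearing a Rab9 promoter–luciferase construct: 24 h compound treatment at 37 °C, followed by luminescence detection.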
uPA surface inh – cell surface uPA generation inhibition. Potency, µM (titrated, usually from 38.3 µM), for inactives: top-dose activity change, negative = inhibition, most hits filed as inhibitors. actives 0.31% (n = 330,000). cell surface uPA generation assay, qHTS; active = well fitted inhibition curve with a large enough effect; inconclusive = small, poorly fitted or top-dose-only effect; inactive = no such curve, though single readings can be large or run the other way; tested in mouse RAW 264.7 cells; also: % is scaled to controls: 0 for no effect and ±100 for the full control effect; nearly all actives have a fitted effect of over 55% in size
ELG1 genotoxic – induces genotoxicity in HEK293T cells with luciferase-tagged ELG1 | Potency, µM (doses to about 46 µM), for the others: at the top dose activity change, positive = activation, usual class: activators | actives 1.3% (n = 330,000) | HEK293T ELG1-luciferase reporter, luminescence, 16 h; also: % of control where 0% means no effect; nearly all actives have a fitted effect of over 60% in size
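DMSO vehicle served as control against compound-treated ELG1-luciferase HEK293T cells; exposure lasted 16 hr at 37 °C and 5% CO2, followed by ONE-Glo luminescence detection after 30 min.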
FLuc counter – counter-screen for miR-21 project: firefly luciferase inhibitors or activators; P08659; purified FLuc, Km substrates, luminescence inhibition; AID 588342; actives 6.9% (n = 360,000); Potency, µM (top dose mostly 57.5 µM), inactives show top-dose activity change, negative = inhibition, most hits filed as inhibitors;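 also: plate controls were vehicle for no effect and reference inhibitor for full effect; nearly all actives have a fitted effect of over 55% in size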
Target sequence (P08659 whole entry, looked up): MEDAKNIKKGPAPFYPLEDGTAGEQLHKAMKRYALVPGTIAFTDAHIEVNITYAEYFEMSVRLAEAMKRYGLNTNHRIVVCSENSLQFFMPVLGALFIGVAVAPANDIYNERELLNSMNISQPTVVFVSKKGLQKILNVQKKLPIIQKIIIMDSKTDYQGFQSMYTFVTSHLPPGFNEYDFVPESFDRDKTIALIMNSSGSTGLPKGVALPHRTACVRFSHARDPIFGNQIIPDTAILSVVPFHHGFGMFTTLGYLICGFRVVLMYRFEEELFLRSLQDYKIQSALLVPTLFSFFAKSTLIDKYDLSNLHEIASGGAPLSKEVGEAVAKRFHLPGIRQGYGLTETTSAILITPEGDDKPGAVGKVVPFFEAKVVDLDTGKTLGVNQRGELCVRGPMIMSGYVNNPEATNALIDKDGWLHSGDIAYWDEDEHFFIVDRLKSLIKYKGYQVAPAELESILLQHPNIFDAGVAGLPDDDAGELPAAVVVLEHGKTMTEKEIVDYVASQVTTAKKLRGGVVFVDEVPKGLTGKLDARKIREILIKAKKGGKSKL
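Biochemical qHTS of compounds, final roughly 60 µM downward over six points, against 10 nM purified firefly luciferase using Km concentrations of substrates (10 uM D-luciferin, 10 uM ATP) in Tris acetate pH 7.5 buffer; luminescence output.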
SMN2 splice enh – increases expression of the SMN2 splice variant. HEK293 SMN2-luciferase splicing reporter, luminescence, 30-36 h. Potency, µM (doses to about 46.1 µM), for inactives: at the top dose activity change, positive = activation, actives largely listed as activators. actives 2.8% (n = 210,000). AID 1458; also: % of control where 0% means no effect; nearly all actives have a fitted effect of over 55% in size
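qHTS luciferase splicing reporter: luminescence rises when SMN2 exon 7 is included in transfected HEK293 cells. Compound exposure lasted 30-36 h at 37C, with 4.5 mM final sodium butyrate as control, followed by a ONE-Glo read.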
NPC1 promoter act – activators of NPC1 promoter. Huh7 NPC1 promoter luciferase reporter, 24 h. actives 2.4% (n = 320,000). Potency, µM (titrated, usually from 9.22 µM), for inactives: top-dose activation, usual class: activators; also: % of control where 0% means no effect; nearly all actives have a fitted effect of over 60% in size
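Luminescence read-out of NPC1 promoter-driven luciferase in stably transfected Huh7 cells; compounds delivered in DMSO and left 24 h at 37C, 5% CO2, qHTS titration format.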
* marks the source's active call; other numbers are inactive results; ? = inconclusive; . = not tested or not shown; [ ] = another dose, or the depositor's remark. Unless noted, calls follow the shape of the dose curve; as a rule, active = well fitted curve in the direction sought with a large enough effect; inconclusive = small, poorly fitted or top-dose-only effect, or another doubt; inactive = no such curve, though single readings can be large; an effect the other way counts as inactive or inconclusive. Potency is read from the fitted curve at half-maximal effect.

SMILES | Rab9 promoter act | uPA surface inh | ELG1 genotoxic | FLuc counter | SMN2 splice enh | NPC1 promoter act
Cc1ccnc(N(C(=O)Nc2ccccc2)C2=NCC(C)(C)S2)c1 | ? | -0.1% | ? | 19µM* | . | 2.51µM*
CC(=O)Nc1nonc1NC(=O)c1ccc(C(C)(C)C)cc1 | 3.55µM* | -0.9% | 19.2% | ? | ? | ?
CCOC(=O)CCCCN(Cc1ccccc1F)S(=O)(=O)c1ccc(F)c(C(=O)Nc2cc(Cl)cc(Cl)c2)c1 | . | . | . | -4.5% | . | .
CCc1ccccc1N(CC)C(=O)Cn1nc(Cc2ccncc2)c2ccccc2c1=O | . | . | . | -6.6% | 1.8% | .
COc1ccc(/C=C2/SC(=O)N(CCC(=O)Nc3ccccc3)C2=O)cc1OC | 5.0% | 6.6% | ? | 4.9% | -26.8% | -0.9%
CCc1ccc(OC(=O)Nc2ccccc2)cc1 | ? | 3.5% | 9.3% | 9.53µM* | . | -2.4%
Fc1ccc(CN2CC[C@H]3C=CCc4cccc(c43)C2)cc1 | -2.1% | ? | -1.3% | -0.5% | . | -3.1%
N#Cc1ccccc1OCC(=O)Nc1ccc2c(c1)OCCO2 | 1.41µM* | -3.1% | ? | 9.53µM* | . | ?
CC(=O)Nc1cc(Cl)c(N=Cc2ccc(O)cc2O)cc1Cl | -0.3% | -12.9% | 2.8% | 4.9% | 13.6% | 3.1%
Cc1nc(SCC(=O)c2cccs2)c2oc3ccccc3c2n1 | 3.98µM* | -5.3% | ? | 9.53µM* | 10µM* | ?
O=C(NCc1noc2ccccc12)N1CCN(c2ccccc2)CC1 | . | . | . | -1.5% | . | .
COc1ccc(/C=C/C(=O)C2C(=O)C=C(C)OC2=O)cc1O (centres undefined) | 18.2% | -9.9% | ? | 6.01µM* | 11.6% | ?
CC(C)(C)C(=O)O/N=C1\CCS(=O)(=O)c2sccc21 | -1.9% | . | -2.0% | -7.1% | -17.3% | -7.9%
CCOC(=O)N1CCN(C(=O)CSc2ccc(-c3ccc(OC)cc3)nn2)CC1 | -6.0% | -5.0% | 0.0% | 10.7µM* | -16.4% | 0.8%
COc1ccc(C(=O)N2CCN(C(C)=O)CC2)cc1S(=O)(=O)N1CCOCC1 | 0.3% | 2.2% | 0.7% | -3.0% | 17.0% | -0.9%
CNC(=S)N(CCCn1ccnc1)Cc1c(F)cccc1Cl | 5.3% | -0.6% | -2.0% | 0.6% | . | -0.2%
COc1cccc(C2c3c(-c4ccccc4O)n[nH]c3C(=O)N2CCc2ccc(OC)c(OC)c2)c1 (centres undefined) | . | . | . | -11.5% | 4.2% | .
COc1cc(C2Nc3cccc4cccc(c34)N2)ccc1OC(C)=O | 14.7% | 10.0% | 3.7% | 12µM* | 0.1% | -0.3%
CC(C)(O)[C@H]1Cc2cc3ccc(=O)oc3cc2O1 | 3.2%[1.84 µM] | -16.0% | ? | 12µM* | . | ?
CCCCn1nc(NC(=O)c2cccs2)c2cc3cc(OC)ccc3nc21 | -6.2% | 19.1% | -0.1% | 19µM* | 8.6% | -1.0%
CCN(Cc1ccccc1)S(=O)(=O)c1ccc(F)c(C(=O)Nc2cc(C(F)(F)F)ccc2Cl)c1 | . | . | . | -6.5% | . | .
CCOc1cc(Br)cc(C2NC(=O)c3c(sc4c3CCN(C)C4)N2)c1O (centres undefined) | . | . | . | ? | 3.6% | .
Cc1c(/C(O)=C2/C(=O)C(=O)N(Cc3cccnc3)C2c2ccccn2)cnn1-c1ccccc1 (centres undefined) | -17.1% | 1.7% | ? | 15.1µM* | -19.0% | -4.7%
COc1ccc(Nc2ncnc3c2c(C)c(C)n3CCO)cc1 | 1.58µM* | -10.9% | 8.2µM* | 5.36µM* | . | 1µM*
COc1ccccc1N1CCN(C(=O)c2ccc3[nH]c4c(c3c2)CC(C)CC4)CC1 (centres undefined) | 1.3% | 4.5% | -8.4% | 19µM* | 6.4% | -2.9%
SMILES | Rab9 promoter act | uPA surface inh | ELG1 genotoxic | FLuc counter | SMN2 splice enh | NPC1 promoter act
COc1ccc(NCC(=O)N/N=C/C=C/c2ccccc2[N+](=O)[O-])cc1 | -2.1% | -3.2% | -5.0% | -16.6% | 11.9% | -2.8%
CC(C)(C)NC(=O)c1cccc(NC(=O)CSc2ccc(Cl)cc2)c1 | -6.0% | 0.3% | -4.5% | 10.7µM* | -17.7% | 0.9%
CC1(C)OC[C@@H]2O[C@H](n3cnc4c(N)nc(Cl)nc43)[C@@H](OS(C)(=O)=O)[C@@H]2O1 | . | . | . | . | 0.5%[9.22 µM] | .
CCCCn1nc(NC(=O)c2cccs2)c2cc3ccccc3nc21 | 18.1% | 3.0% | -7.8% | 23.9µM* | . | -2.1%
CC1CCCN(c2oc(-c3cccc4ccccc34)nc2C#N)C1 (centres undefined) | ? | . | ? | 5.36µM* | -12.4% | ?
COc1ccc(CCNC(=O)CCCn2c(=O)c3cccn3c3ccccc32)cc1OC | . | . | . | -1.3% | . | .
COc1ccc(C=O)cc1CSc1ccccn1 | 1.5% | 3.7% | 4.7% | -8.4% | . | -0.3%
COc1ccc2oc(C(=O)NCC3CCCO3)c(C)c2c1 (centres undefined) | 3.98µM* | -11.5% | ? | 13.5µM* | . | ?
COc1cccc2c1ncc1c(-c3ccc(C)cc3)nn(-c3ccc(F)cc3)c12 | . | . | . | -3.4% | . | .
COc1ccc(O)c(C(=O)CC(=O)c2ccccc2)c1 | 0.708µM* | . | ? | 16.9µM* | 1.78µM* | 0.708µM*
Cc1cc(OCC(=O)Nc2ccc3c(c2)OCCO3)cc(C)c1Cl | 1.1% | 1.8% | 0.6% | ? | 10.2% | 3.5%
Nc1nnc(SCCCOc2ccc(F)cc2)s1 | 3.0% | -0.8% | -4.6% | 15.1µM* | . | -4.5%
CCOC(=O)C(=O)Cc1nc2ccccc2s1 | 12.2% | 1.3% | 2.3% | 19µM* | . | 2.7%
O=C(Nc1nnc(Cc2ccc(Cl)cc2)s1)c1cccs1 | 20.4% | 2.6% | 21.3% | -0.9% | 15.3% | 17.1%
CN1CCN(c2ncnc3c2cnn3-c2ccc(Cl)cc2)CC1 | 0.398µM* | ? | ? | 0.953µM* | 0.4% | ?
CC1=CC(=O)CC(C)(C)[C@]1(O)/C=C\C(C)=C\C(=O)O | . | . | . | . | -10.9%[9.22 µM] | .
COc1cccc(OC)c1C(=O)Nc1ccc2c(c1)Cc1ccccc1-2 | ? | 1.5% | 16.6% | ? | . | 25.2%
Cc1ccc2c(=O)cc(C(=O)Nc3sc4c(c3C(N)=O)CCCC4)oc2c1 | . | . | . | -1.1% | 10.0% | .
O=C(Nc1nc2c(s1)CCCC2=O)c1cnccn1 | ? | . | 23.1µM* | ? | 20µM* | ?
